SMILES strings stand for the structures. Calls of active or inactive are those of the source.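 The calls were made as follows, unless noted: active = inhibition at or above 50% relative to wild type and mutant plate controls; inactive = inhibition below 50%.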

Assay [1] can be described thus: loss of swimming-algae plug formation – whole organism, Chlamydomonas reinhardtii, WT vs cilia-less mutant, absorbance, 96-well, primary screen (AID 463189).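 Also: 0% = wild type cc124 cells in DMSO and 100% = ciliumless bld1 mutant cells.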 The conditions noted are these: Chlamydomonas reinhardtii gravitaxis, OD600 absorbance, 2 days; at 10 µM; stronger effect = higher value.
The nature of assay [2]: endothelial E-selectin expression blockers – imaging, HUVEC, immunofluorescence, MLSMR starter and 10KST1 sets, primary screen (AID 487;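 active = visually confirmed hit in the image check and inhibition above 20%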;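 as to inhibition: signal is fraction of cell area covered by stained E-selectin grains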;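 as to nuclei count: 100% = median nuclei count of all wells on the same plate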). The conditions noted are these: HUVEC TNFalpha-induced E-selectin immunofluorescence imaging, at 2 µM; inhibition: stronger effect = higher value; nuclei count: measured here: cell number, toxicity.
Assay [3] in a line: Primary imaging screen for DUSP6 inhibitors that restore phospho-Erk in transfected HeLa cells, chemical complementation (AID 609;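 active = compounds giving at least 50% inhibition in the cell-based MKP-3 phosphatase rescue imaging test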;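 as to inhibition: phospho-Erk level distribution per well compared with pooled transfected vehicle control wells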). The conditions noted are these: HeLa MKP-3 transfected, phospho-Erk imaging KS statistic, at 10 µM.
Assay [4] has as its target Dual specificity protein phosphatase 6 (Homo sapiens) (UniProt Q16828). Described as above. To be noted: HeLa MKP-3 transfected, phospho-Erk imaging KS statistic, at 10 µM, stronger effect = higher value.
For assay [5], the target named is Voltage-gated potassium channel subunit beta-2 (Rattus norvegicus) (UniProt P62483). The assay is described as follows: inhibitors of rat Kvbeta2 reductase activity – biochemical, NADPH fluorescence, primary screen (AID 622;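 active = fluorescence slope higher than the sample average by over 3 SD, cut at about -0.22 in these data, passing the limit was not always enough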;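 also: slope of raw intensity against log time taken from 70 to 1610 s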). The conditions noted are these: recombinant KvBeta, 4-cyanobenzaldehyde reduction, at 10 µM, stronger effect = higher value.
Assay [6] shares this target. The assay is described as follows: enhancers of rat Kvbeta2 NADPH turnover – biochemical, NADPH fluorescence, primary screen (AID 623;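 active = NADPH fluorescence slope more negative than the mean of all samples by about 3 SD, 99.7% confidence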;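 also: fluorescence intensity change per second fitted from 20 to 320 s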). To be noted: Recombinant KvBeta, NADPH fluorescence decrease slope, 10 min; at 10 µM; stronger effect = lower value.
Assay [7] has as its target Alpha-2C adrenergic receptor (Homo sapiens) (UniProt P18825). Nature of the assay: compounds altering alpha2C-coupled GIRK flux – cell-based, HEK293 alpha2C/GIRK1/2, thallium flux, primary screen (AID 624;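 active = fluorescence slope after compound addition differing from the mean of all screened samples at 99.7% confidence, in either direction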;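 also: slope of fluorescence ratio to pre-addition baseline per second over 15 to 24 s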). The conditions noted are these: thallium flux BTC fluorescence, at 10 µM, actives lie on both sides.
The nature of assay [8]: inhibitors of larval lipid processing in zebrafish, primary screen, whole organism, PED6 fluorescence, gall bladder and intestine (AID 686;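 active = a full or partial loss of lipid-probe fluorescence in the fish gall bladder, intestine or both, judged by eye; inactive = no fluorescence loss, or compound toxic to the fish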;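 also: larvae 5 to 7 days old with five fish per well; signal comes from phospholipase A2 cleavage of quenched PED6 carried via bile; overnight exposure to compound and PED6 before scoring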). The conditions noted are these: Zebrafish larvae PED6 lipid processing, fluorescence scoring.
Assay [9] in a line: blockers of RIG-like receptor reporter activation – cell-based, Sendai virus stimulus, luciferase, 10K MLSCN set, TLR/RLR signaling modifier project, primary screen (AID 602276;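 active = inhibition at or above 50% at 10 µM; inactive = inhibition below 50%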;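 also: firefly luciferase from ISG56 promoter only with Renilla not read in this screen; 0% = Sendai virus plus DMSO and 100% = medium plus DMSO without virus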). To be noted: HEK293 RL24 IRF3 luciferase reporter, at 10 µM, stronger effect = higher value. (In general: Reporter assays use an easily measured gene product as a stand-in for the process of interest.)
Assay [10] can be described thus: TLR3 IRF3 reporter activation blockers – cell-based, poly I:C stimulus, luciferase, 10K MLSCN set, primary screen (AID 602277;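 active = inhibition of the reporter signal at or above 50%; inactive = inhibition below 50%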). The conditions noted are these: HEK293-TLR3 RL24 IRF3 luciferase reporter, at 10 µM, stronger effect = higher value.
The target in assay [11] is Muscarinic acetylcholine receptor M4 (Homo sapiens) (UniProt P08173). Nature of the assay: M4-linked GIRK flux change, two-sided – cell-based, HEK293 M4/GIRK, thallium flux, BTC-AM, M4 allosteric agonist project, primary screen (AID 625;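 active = fluorescence slope after compound addition differing from the mean of all tested samples at 99.7% confidence, mostly higher but some lower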;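 also: thallium influx through GIRK channels coupled to M4 in HEK293 cells with BTC-AM dye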). The conditions noted are these: at 10 µM, actives lie on both sides.
[12] abbreviates: measured here: cell density z-score.
[13] abbreviates: measured here: nuclear c-Myc green intensity z-score.
[14] abbreviates: measured here: nuclear pErk red intensity z-score, stronger effect = higher value.

Voltage-gated potassium channel subunit beta-2 (Rattus norvegicus), sequence (P62483 whole entry, looked up): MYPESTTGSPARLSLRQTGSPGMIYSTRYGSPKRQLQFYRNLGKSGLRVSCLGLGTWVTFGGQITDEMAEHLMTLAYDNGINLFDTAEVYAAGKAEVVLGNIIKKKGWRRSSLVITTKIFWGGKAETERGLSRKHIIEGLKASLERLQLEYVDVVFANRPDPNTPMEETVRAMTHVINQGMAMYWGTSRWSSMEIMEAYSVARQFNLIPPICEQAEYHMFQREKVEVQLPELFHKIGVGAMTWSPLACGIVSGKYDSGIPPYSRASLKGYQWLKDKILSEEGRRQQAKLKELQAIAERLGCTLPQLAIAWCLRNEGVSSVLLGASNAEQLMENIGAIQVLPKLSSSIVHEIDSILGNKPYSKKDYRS
Dual specificity protein phosphatase 6 (Homo sapiens), sequence (Q16828 whole entry, looked up): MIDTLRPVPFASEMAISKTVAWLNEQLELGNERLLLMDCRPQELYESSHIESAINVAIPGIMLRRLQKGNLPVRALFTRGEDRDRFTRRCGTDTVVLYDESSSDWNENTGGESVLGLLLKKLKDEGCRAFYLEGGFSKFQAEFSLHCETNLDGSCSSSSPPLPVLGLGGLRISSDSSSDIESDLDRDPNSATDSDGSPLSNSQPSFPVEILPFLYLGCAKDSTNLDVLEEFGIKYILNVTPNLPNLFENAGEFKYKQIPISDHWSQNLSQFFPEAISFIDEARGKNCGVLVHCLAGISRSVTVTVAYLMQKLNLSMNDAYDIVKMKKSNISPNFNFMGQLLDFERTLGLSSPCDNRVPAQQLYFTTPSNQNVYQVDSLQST
Alpha-2C adrenergic receptor (Homo sapiens), sequence (P18825 whole entry, looked up): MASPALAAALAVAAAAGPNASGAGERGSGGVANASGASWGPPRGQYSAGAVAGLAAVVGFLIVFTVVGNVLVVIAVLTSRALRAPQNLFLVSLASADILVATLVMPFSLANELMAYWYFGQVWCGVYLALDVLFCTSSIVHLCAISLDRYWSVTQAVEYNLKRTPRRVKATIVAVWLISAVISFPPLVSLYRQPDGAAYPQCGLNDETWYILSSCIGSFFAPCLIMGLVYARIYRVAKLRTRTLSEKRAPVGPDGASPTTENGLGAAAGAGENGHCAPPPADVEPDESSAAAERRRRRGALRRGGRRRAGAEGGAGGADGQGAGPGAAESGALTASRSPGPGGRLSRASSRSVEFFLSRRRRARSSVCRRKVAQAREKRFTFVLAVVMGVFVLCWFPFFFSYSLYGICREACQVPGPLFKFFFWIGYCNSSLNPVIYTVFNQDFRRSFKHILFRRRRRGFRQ
Muscarinic acetylcholine receptor M4 (Homo sapiens), sequence (P08173 whole entry, looked up): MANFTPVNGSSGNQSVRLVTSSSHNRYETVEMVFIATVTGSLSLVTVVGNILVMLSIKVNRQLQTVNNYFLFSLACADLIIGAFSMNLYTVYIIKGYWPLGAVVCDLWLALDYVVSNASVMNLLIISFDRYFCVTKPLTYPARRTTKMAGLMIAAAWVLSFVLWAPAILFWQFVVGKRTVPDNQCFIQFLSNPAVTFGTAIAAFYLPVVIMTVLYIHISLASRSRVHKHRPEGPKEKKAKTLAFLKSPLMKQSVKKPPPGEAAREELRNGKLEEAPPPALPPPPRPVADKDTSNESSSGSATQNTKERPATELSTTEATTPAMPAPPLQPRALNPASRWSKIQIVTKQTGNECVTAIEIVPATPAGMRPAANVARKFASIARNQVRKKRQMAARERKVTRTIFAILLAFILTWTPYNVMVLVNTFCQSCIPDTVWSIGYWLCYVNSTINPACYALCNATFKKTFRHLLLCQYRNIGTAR

The term inhibition denotes the change of the read-out against control, counted positive when it falls. Regarding `Cc1[nH]c2ccc(O)cc2c1CCN`, the inhibition in [1] was 5.71% (inactive).

As for `O=C1CC[C@@]2(O)[C@H]3Cc4ccc(O)c5c4[C@@]2(CCN3CC2CC2)[C@H]1O5`, the inhibition in assay [2] was -64.2% (inactive); in [4], 11.3% (inactive); in assay [1] it was 17.1% (inactive); in assay [9], 10.3% (inactive); in assay [10], 48.8% (inactive). The compound further came in with a nuclei count in assay [2] of 120%. The z-score in [3] (setting [12]) turned out to be 1.03; in [3] (setting [13]) it was 0.419; in [3] (setting [14]) it was 0.423. Further, the fluorescence slope in [5] is -0.463 (inactive). Moreover, in assay [6], the NADPH fluorescence slope is -9.1e-06 (inactive). Moreover, in assay [7], the slope was 0.0048 (inactive). The compound was called inactive in assay [8].

Turning to `C[C@@H](N)Cc1cnc[nH]1`, in [1], the inhibition was -0.522% (inactive).

As for `CC(N)[C@H](O)c1ccc(O)c(O)c1` (stereo partly drawn), the inhibition in assay [1] is 1.5% (inactive).

Take `Cn1c(O)c(C(=O)c2ccccc2Cl)c(=O)n(C)c1=O`: the inhibition in assay [2] is 35.3% (inactive); in assay [4], 5.57% (inactive); in assay [1], 9.5% (inactive). In [2], this compound showed a nuclei count of 79.3%. The z-score is -0.324 in [3] (setting [12]), 0.445 in assay [3] (setting [13]) and 0.96 in assay [3] (setting [14]). Further, the fluorescence slope in assay [5] was -0.47 (inactive); in assay [11] it was 0.00543 (inactive). In [6], the NADPH fluorescence slope is -3.4e-05 (inactive). Moreover, the call in assay [8] was inactive.

On to `COc1ccc2[nH]cc(CCN)c2c1`, for which, in assay [1], the inhibition was 3.77% (inactive).

For the origin of these results see PubChem BioAssay.
